The record followed here is PubChem BioAssay (NCI).

Compounds without any hit were thinned out: in the full panel of roughly 83,000, 20% have a hit.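 48-hour exposure, single concentration, 96-well plates; percent growth endpoint where 0 means no net growth. Active: below 10.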 A number with no mark means an inactive call. Calls of active or inactive are those of the source.

Holding throughout (assay): NCI-60 one-dose screen, 48 h (100 = growth as untreated, 0 = no growth, -100 = all killed)
One test deals with RPMI-8226 leukemia. To be noted: 10 µM unless noted.
For the next test, the system named is OVCAR-8 ovarian. As to conditions: 10 µM unless noted.
A further test deals with OVCAR-5 ovarian. As to conditions: 10 µM unless noted.
The next test concerns OVCAR-4 ovarian. To be noted: 10 µM unless noted.
The subject of the next test is IGROV1 ovarian. To be noted: 10 µM unless noted.
The next test concerns OVCAR-3 ovarian. To be noted: 10 µM unless noted.
A further test concerns HS 578T breast. To be noted: 10 µM unless noted.
The test system of another test is NCI/ADR-RES ovarian. To be noted: 10 µM unless noted.
For another test, the system named is T-47D breast. As to conditions: 10 µM unless noted.
The test system of another test is BT-549 breast. To be noted: 10 µM unless noted.
A further test relates to MDA-MB-435 melanoma. To be noted: 10 µM unless noted.
The next test concerns SW-620 colon. To be noted: 10 µM unless noted.
For the next test, the system named is MCF7 breast. To be noted: 10 µM.
A further test has as its system HCT-116 colon. As to conditions: 10 µM unless noted.
The test system of another test is HCC-2998 colon. As to conditions: 10 µM unless noted.
A further test concerns KM12 colon. To be noted: 10 µM unless noted.

Turning to `O=C(c1nc2ccccc2[nH]1)C1[C@@H](c2cccc(O)c2)C2CC3CCCCC3N2[C@@]12C(=O)Nc1cc(Cl)ccc12` (stereo not given in full), the growth in the test with RPMI-8226 leukemia is 4.43% (active); in the test on OVCAR-8 ovarian, 52.5%; in the test with OVCAR-5 ovarian it was 69.3%; in the test with OVCAR-4 ovarian it was 34.4%; in the test with IGROV1 ovarian, 38.8%; with OVCAR-3 ovarian it was 42.5%. In addition, the growth was 57.1% with HS 578T breast; 85.2% with NCI/ADR-RES ovarian; 34.3% in the test on T-47D breast; 62.5% in the test on BT-549 breast; 29.3% with MDA-MB-435 melanoma; 39.3% with SW-620 colon. Further, the growth was 18.9% in the test with MCF7 breast, 31.5% in the test on HCT-116 colon, 33.8% in the test on HCC-2998 colon and 34.9% in the test on KM12 colon.
`Fc1cccc(COc2ccc(Nc3ncnc4onc(-c5ccccc5)c34)cc2)c1`: the growth was 12.5% in the test with RPMI-8226 leukemia; 29.2% in the test with OVCAR-8 ovarian; 9.86% (active) with OVCAR-5 ovarian; 43.3% with OVCAR-4 ovarian; 24.5% in the test with IGROV1 ovarian; 0.458% (active) in the test on OVCAR-3 ovarian. Also, the growth in the test with HS 578T breast is -16.7% (active); with NCI/ADR-RES ovarian it was 46.5%; with T-47D breast, 45.4%; with BT-549 breast it was 12.8%; in the test with MDA-MB-435 melanoma it was -54.7% (active); in the test on SW-620 colon it was 19.8%. For the same molecule, the growth in the test with MCF7 breast is 14%; with HCT-116 colon, 8.15% (active); in the test with HCC-2998 colon, 9.52% (active); in the test on KM12 colon it was 9.57% (active).
Turning to `NC(CCc1nc2ccccc2c(=O)[nH]1)C(=O)O` (stereo not given), the growth with RPMI-8226 leukemia is 101%; in the test on OVCAR-8 ovarian, 104%; in the test with OVCAR-5 ovarian it was 105%; in the test with OVCAR-4 ovarian it was 103%; in the test with IGROV1 ovarian, 99.1%; in the test with OVCAR-3 ovarian, 119%. For the same molecule, the growth in the test on HS 578T breast was 102%; with NCI/ADR-RES ovarian, 110%; in the test with T-47D breast it was 108%; in the test on BT-549 breast, 97%; in the test on MDA-MB-435 melanoma, 100%; with SW-620 colon it was 102%. The growth with MCF7 breast is 105%; with HCT-116 colon, 105%; with HCC-2998 colon, 107%; in the test with KM12 colon, 112%.
Regarding `COC(=O)c1c2c(c(C)[n+]([O-])c1C)C(=O)C=C(NCc1ccc(F)c(F)c1)C2=O`, the growth is -6.01% (active) with RPMI-8226 leukemia; -2.54% (active) in the test with OVCAR-8 ovarian; -83.1% (active) in the test with OVCAR-5 ovarian; -98.7% (active) in the test with OVCAR-4 ovarian; -67.3% (active) in the test with IGROV1 ovarian; -47.2% (active) in the test on OVCAR-3 ovarian. In addition, the growth is -20.4% (active) in the test on HS 578T breast; -17.5% (active) in the test on NCI/ADR-RES ovarian; -42.5% (active) in the test on T-47D breast; -97.2% (active) with BT-549 breast; -92.2% (active) in the test on MDA-MB-435 melanoma; -43% (active) in the test with SW-620 colon. The growth was -65.7% (active) in the test with MCF7 breast, -53.9% (active) in the test on HCT-116 colon, -66.5% (active) in the test with HCC-2998 colon and -14.9% (active) in the test on KM12 colon.
Consider `O=C(/C=C/c1ccc(C(F)(F)F)cc1)c1ccc(Nc2nc(NCCO)nc(Nc3ccc(Cl)cc3)n2)cc1`, for which the growth is 6.67% (active) in the test with RPMI-8226 leukemia; 52.6% with OVCAR-8 ovarian; 97.3% in the test on OVCAR-5 ovarian; 42.2% with OVCAR-4 ovarian; 83.5% with IGROV1 ovarian; 27.1% in the test with OVCAR-3 ovarian. Moreover, the growth is 72.4% in the test with HS 578T breast; 78.7% in the test with NCI/ADR-RES ovarian; 24.2% in the test on T-47D breast; 57.9% in the test with BT-549 breast; 47.7% in the test with MDA-MB-435 melanoma; 0.404% (active) in the test on SW-620 colon. For the same molecule, the growth with MCF7 breast was -43.1% (active); with HCT-116 colon, -85.6% (active); in the test with HCC-2998 colon it was -30.2% (active); in the test with KM12 colon it was -51.2% (active).
For `COc1ccc(C2C3=C(COC3=O)N(CCO)c3cc4c(cc32)OCCO4)cc1` (stereo not given), the growth is 99.9% in the test on RPMI-8226 leukemia; 84.6% in the test with OVCAR-8 ovarian; 99.8% with OVCAR-5 ovarian; 98.8% in the test with OVCAR-4 ovarian; 80.7% with IGROV1 ovarian; 50.4% with OVCAR-3 ovarian. In addition, the growth with HS 578T breast is 71.6%; in the test with NCI/ADR-RES ovarian it was 95.5%; in the test on T-47D breast, 80.4%; in the test with MDA-MB-435 melanoma, 1.1% (active); with SW-620 colon it was 55.2%; in the test with HCT-116 colon it was 77.2%. Besides, the growth is 76.5% in the test with HCC-2998 colon and 49% in the test with KM12 colon.
Regarding `Nc1nc2c(ncn2[C@@H]2O[C@H](CS)[C@@H](O)[C@H]2O)c(=O)[nH]1`, the growth with RPMI-8226 leukemia is 94.9%; in the test on OVCAR-8 ovarian it was 99.2%; in the test on OVCAR-5 ovarian, 93.3%; in the test on OVCAR-4 ovarian, 99.1%; with IGROV1 ovarian, 103%; with OVCAR-3 ovarian, 104%. The growth with HS 578T breast was 99.6%; in the test on NCI/ADR-RES ovarian, 104%; in the test on T-47D breast, 107%; with BT-549 breast, 100%; in the test with MDA-MB-435 melanoma it was 99.8%; in the test on SW-620 colon it was 96%. The growth with MCF7 breast is 101%; in the test on HCT-116 colon it was 102%; with HCC-2998 colon it was 104%; with KM12 colon it was 101%.
As to `COc1ccccc1C1=C(Br)C(=O)c2nc(C)ccc2C1=O`, the growth was 104% with RPMI-8226 leukemia; 96.8% in the test with OVCAR-8 ovarian; 110% in the test on OVCAR-5 ovarian; 97.8% in the test on OVCAR-4 ovarian; 97.3% in the test on IGROV1 ovarian; 81% in the test on OVCAR-3 ovarian. Further, the growth in the test on HS 578T breast is 104%; with NCI/ADR-RES ovarian, 107%; with T-47D breast, 69.6%; in the test with MDA-MB-435 melanoma, 104%; in the test with SW-620 colon, 87.9%; in the test with MCF7 breast it was 90.8%. In addition, the growth with HCT-116 colon is 92.1%; with HCC-2998 colon, 102%; with KM12 colon it was 103%.
As to `O=Cc1c(OCc2cnnn2CC(=O)Nc2ccc(Cl)cc2)ccc2ccccc12`, the growth in the test on RPMI-8226 leukemia was 105%; in the test with OVCAR-8 ovarian, 99.2%; with OVCAR-5 ovarian, 94.8%; in the test on OVCAR-4 ovarian it was 100%; in the test with IGROV1 ovarian, 96%; with OVCAR-3 ovarian, 103%. Further, the growth was 101% in the test on HS 578T breast; 102% in the test on NCI/ADR-RES ovarian; 104% with T-47D breast; 90.4% in the test with BT-549 breast; 104% in the test on MDA-MB-435 melanoma; 99.2% in the test on SW-620 colon. For the same molecule, the growth in the test on MCF7 breast is 81.5%; with HCT-116 colon, 104%; in the test on KM12 colon it was 101%.
Turning to `CC(C)Cn1c2c(c(=S)[nH]c1=O)CCC2`, the growth in the test on RPMI-8226 leukemia is 99.2%; in the test with OVCAR-8 ovarian, 101%; with OVCAR-5 ovarian, 99.5%; in the test with OVCAR-4 ovarian it was 101%; in the test with IGROV1 ovarian it was 103%; with OVCAR-3 ovarian it was 111%. Besides, the growth in the test on HS 578T breast is 102%; with NCI/ADR-RES ovarian, 106%; with T-47D breast, 111%; in the test on MDA-MB-435 melanoma, 98.9%; in the test on SW-620 colon it was 93.6%; with MCF7 breast, 109%. Further, the growth was 105% with HCT-116 colon, 123% with HCC-2998 colon and 105% in the test on KM12 colon.
